Reference: the supplement of paper PMC6135742
Where a name gives a salt, the structure may show the parent alone. Over roughly 2,600 compounds, “MBP+ mature oligodendrocyte number relative to DMSO vehicle control” has its median near -0.34; the highest 2% begin near 13. The sample as a whole holds a higher share of the highest values than the screen did.

Tested on: jimpy (Plp1 jimpy) mouse iPSC-derived oligodendrocyte progenitor cells
Test: MBP+ mature oligodendrocyte number relative to DMSO vehicle control (SDs above negative control mean); higher = more surviving jimpy oligodendrocytes (rescue)
Settings: 10 µM; 3 days
Experimental: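 Primary phenotypic screen of >3,000 bioactive compounds (Selleck L1700 and Sigma LO1280 libraries) at a single dose of 10 µM. Compounds were added to jimpy (Plp1 mutant) mouse iPSC-derived OPCs at the start of thyroid hormone-induced oligodendrocyte differentiation, one well per compound in 384-well plates. After 3 days cells were stained for MBP, Sox10 and DAPI and imaged with an Operetta system. MBP+ oligodendrocyte number and total cell number were expressed as the number of SDs above the mean of the DMSO negative control on the same plate (n=16 control wells per plate). Hits were defined as >=4 SD for oligodendrocytes and >=2 SD for total cells.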

SMILES | MBP+ mature oligodendrocyte number
CN1CC[C@@]2(C)c3cc(O)ccc3N(C)C12 (single isomer, unassigned; (-)) [(-)-Eseroline fumarate] | -1.28
N[C@]1(C(=O)O)CC[C@H](C(=O)O)C1 (racemic) [trans-(±)-ACPD] | 0.981
CC(N)Cc1cccc(C(F)(F)F)c1 (single isomer, unassigned; (+)) [(+)-Norfenfluramine hydrochloride] | 0.753
CC(C)Oc1cccnc1N(C)C1CCN(Cc2ccccc2)CC1 | 19.1
CCCC[N+]1(C)[C@@H]2C[C@@H](OC(=O)[C@H](CO)c3ccccc3)C[C@H]1[C@@H]1O[C@@H]12 (single isomer, unassigned; (-)) [(-)-Scopolamine,n-Butyl-, bromide] | -0.925
Cc1ccc2c(c1)C1(CCN(CCc3nc(-c4ccccc4)oc3C)CC1)OC(=O)N2 | -2.6
COc1ccc2c(c1OC)C(=O)OC2C1c2cc3c(cc2CCN1C)OCO3 (single isomer, unassigned; (+)) [(+)-Hydrastine] | 1.13
NC(=O)c1ccc(OCC(O)CN2CC=C(c3ccc(F)cc3)CC2)cc1 (stereo not given) | 13.9
CCS(=O)(=O)Nc1cccc(C(=C2CCCCC2)c2cnc[nH]2)c1 | 2.51
CO[C@H]1CC[C@@H](O[C@H]2C[C@H]([C@]3(C)CC[C@]4(C[C@H](O)[C@@H](C)[C@@H]([C@@H](C)/C=C(\C)C(=O)[C@H](C)C[C@H](C)C(=O)O)O4)O3)O[C@]3(O[C@@H]([C@H]4O[C@@](O)(CO)[C@H](C)C[C@@H]4C)C[C@@H]3C)[C@@H]2C)O[C@@H]1C [Nanchangmycin] | < -6.7
CN1CC[C@]2(CCN3CCc4c(oc5ccccc45)[C@@H]3C2)N(C)C1=O | 1.72
CC(=O)OCC1=C(C(=O)[O-])N2C(=O)[C@@H](NC(=O)CCC[C@@H](N)C(=O)[O-])[C@H]2SC1.[Zn+2] [Cephalosporin C zinc salt] | -0.943
COc1ccc2[nH]c3c(c2c1)CCNC3 [6-Methoxy-1,2,3,4-tetrahydro-9H-pyrido[3,4b] indole] | -0.315
OC1CCCCC1N1CCC(c2ccccc2)CC1 (racemic) [(±)-Vesamicol hydrochloride] | 15.7
C[N+]1(C)[C@@H]2CC(OC(=O)[C@H](CO)c3ccccc3)C[C@H]1[C@@H]1O[C@@H]12 (single isomer, unassigned; (-)) [(-)-Scopolamine methyl nitrate] | 0.539
